# Data: the supplement of paper PMC7156485
# ± gives the standard deviation of the averaged measurements.
# Columns and labels:
# Conditions in all cases: concentration: 10 µM; 24 h
# [1] = test system: HCC1569; experiment: cell number relative to DMSO (% of DMSO); higher = more cells (less growth inhibition / toxicity)
# How it was run: (§1)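 H1.0 nuclear intensity or cell number is expressed as percent of the plate control, with the median of replicates taken. HCC1569 and TDF cells were treated with compounds at 10 µM for 24 h at 37 °C, in triplicate, then fixed and immunostained for H1.0 with DAPI as a nuclear stain. HCC1569 values were smoothed to correct for positional effects.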
# [2] = test system: TDF; experiment: as above
# How it was run: as §1
# [3] = test system: TDF; experiment: H1.0 immunofluorescence intensity relative to DMSO (% of DMSO); higher = stronger H1.0 induction, active = 120 or more
# How it was run: as §1
# [4] = test system: HCC1569; experiment: H1.0 immunofluorescence intensity relative to DMSO (% of DMSO); higher = stronger H1.0 induction, active = 140 or more
# How it was run: as §1
# 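For H1.0 immunofluorescence intensity relative to DMSO in this document: TDF is a line of transformed human dermal fibroblasts of mesenchymal origin.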
# 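For cell number relative to DMSO in this document: TDF denotes transformed human dermal fibroblasts of mesenchymal origin.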
Structure (SMILES),cell number [1],cell number [2],H1.0 immunofluorescence intensity [3],H1.0 immunofluorescence intensity [4]
Clc1cnc(Oc2ccc(Oc3ncc(Cl)cc3Cl)cc2)c(Cl)c1,100,109,97.1 (inactive),99.2 (inactive)
CCN(CC)C(=O)NC1C=C2c3cccc4[nH]cc(c34)CC2N(C)C1 (stereo not drawn) [S-(-)-Lisuride],101,105,95.5 (inactive),93.6 (inactive)
"CC(C)CC1C(=O)N2CCCC2C2(O)OC(NC(=O)C3C=C4c5cccc6[nH]c(Br)c(c56)CC4N(C)C3)(C(C)C)C(=O)N12.CS(=O)(=O)O (single isomer, unassigned; (+)) [(+)-Bromocriptine methanesulfonate]",91.1,103,96.3 (inactive),108 (inactive)
CC(=O)NBr [N-Bromoacetamide],105,101,96.8 (inactive),90.3 (inactive)
CS(=O)(=O)O.S=C=Nc1cccc(C2(N3CCCCC3)CCCCC2)c1 [Metaphit methanesulfonate],106,107,83.4 (inactive),94.5 (inactive)
O=C(O)CCCc1ccc(N(CCCl)CCCl)cc1 [Chlorambucil],86.2 ± 2.5,85.1 ± 7.6,97.1 (inactive),98.4 (inactive)
Cl.NCCc1ccc(S(=O)(=O)F)cc1 [4-(2-Aminoethyl)benzenesulfonyl fluoride hydrochloride],100,107,93.2 (inactive),88.6 (inactive)
"C[N+]1([O-])C2CC(OC(=O)C(CO)c3ccccc3)CC1C1OC12 (single isomer, unassigned; (-)) [(-)-Scopolamine N-oxide]",96.4,105,99.4 (inactive),102 (inactive)
CC1OC(OC2CC(O)C3(CO)C4C(O)CC5(C)C(C6COC(=O)C6)CCC5(O)C4CCC3(O)C2)C(O)C(O)C1O (centres undefined) [Dihydroouabain],61.7,43.7,104 (inactive),82.2 (inactive)
CCCCCC=CCC=CCC=CCC=CCCCC(=O)NCC(=O)O [N-Arachidonylglycine],108,98.1,95.7 (inactive),95.8 (inactive)
COC(=O)CC(O)(CCC(C)(C)O)C(=O)OC1C(OC)=CC23CCCN2CCc2cc4c(cc2C13)OCO4 (centres undefined) [Harringtonine],56.5,29.9,107 (inactive),90 (inactive)
C[Se]CC(N)C(=O)O.Cl (centres undefined) [Se-(methyl)selenocysteine hydrochloride],99.6,90.3,99 (inactive),98.1 (inactive)
CCC1(O)C(=O)OCc2c1cc1n(c2=O)Cc2cc3ccccc3nc2-1 (centres undefined) [Camptothecin],54.2 ± 2.9,24 ± 1.1,128 (active),120 (inactive)
Br.COC(=O)C1=CCCN(C)C1 [Arecoline hydrobromide],101,102,93.3 (inactive),86.6 (inactive)
CCCN(CCC)C1CCc2c(F)ccc(O)c2C1.Cl (stereo not drawn) [R(+)-UH-301 hydrochloride],103,109,89.2 (inactive),101 (inactive)
"CC1OC(=O)C2CC3CCCCC3C(C=CC3CCCC(C)N3C)C12 (single isomer, unassigned; (+)) [(+)-Himbacine]",102,112,91 (inactive),109 (inactive)
CN1C(=O)CCS(=O)(=O)C1c1ccc(Cl)cc1 (centres undefined) [Chlormezanone],101,108,85.9 (inactive),95.3 (inactive)
CC1CCC2(NC1)OC1CC3C4CCC5CC(O)CCC5(C)C4CCC3(C)C1C2C (centres undefined) [Tomatidine],104,102,99.2 (inactive),83.5 (inactive)
CCCCCN(C)CCC(O)(P(=O)([O-])O)P(=O)(O)O.[Na+],99.5,105,89.4 (inactive),102 (inactive)
COc1ccccc1N1CCNCC1.Cl [1-(2-Methoxyphenyl)piperazine hydrochloride],105,113,96.4 (inactive),98.8 (inactive)
CN(C)C(=O)Oc1cccc([N+](C)(C)C)c1 [Neostigmine],104,112,96.8 (inactive),101 (inactive)
CNC1CC(c2ccc(Cl)c(Cl)c2)c2ccccc21.Cl (centres undefined) [Indatraline hydrochloride],84.1,85.9,110 (inactive),133 (inactive)
"CCCN(CCC)CCc1c[nH]c2ccc(C(N)=O)cc12.O=C(O)C=CC(=O)O [N,N-Dipropyl-5-carboxamidotryptamine maleate]",99.4,104,97 (inactive),98.9 (inactive)
"CS(=O)(=O)O.Cc1c(C(=O)c2cccc3ccccc23)c2cccc3c2n1C(CN1CCOCC1)CO3 (stereo not drawn) [( R)-(+)-WIN 55,212-2 mesylate]",72.8,53.4,131 (active),209 (active)
OC1CN2CCC(O)C2C(O)C1O (centres undefined) [Castanospermine],100,104,89.5 (inactive),90.4 (inactive)
COCC1OC(=O)c2coc3c2C1(C)C1=C(C3=O)C2CCC(=O)C2(C)CC1OC(C)=O (centres undefined) [Wortmannin],43.3,91.8,90.9 (inactive),140 (inactive)

Structure (SMILES),cell number [1],cell number [2],H1.0 immunofluorescence intensity [3],H1.0 immunofluorescence intensity [4]
C[N+]1(C)C2CCC1CC(OC(=O)C(CO)c1ccccc1)C2.[Br-] (centres undefined) [Atropine methyl bromide],102,105,91.2 (inactive),93.9 (inactive)
NC(CCCCCP(=O)(O)O)C(=O)O (racemic),102,105,96.9 (inactive),98.4 (inactive)
NC(Cn1oc(=O)[nH]c1=O)C(=O)O (centres undefined) [Quisqualic acid],100,94.9,102 (inactive),92.7 (inactive)
CC1(O)CC23CC(O)C4(O)C(CC(O)C4(C)C)C(C)(O)C2CCC1C3O (centres undefined) [Grayanotoxin III],99.6,102,91.9 (inactive),88.2 (inactive)
CCCN(CCC)C(=O)Cc1c(-c2ccc(Cl)cc2)nc2ccc(Cl)cn12,87.6,93.7,100 (inactive),115 (inactive)
CN1C2CCC1CC(O)C2 (centres undefined) [Tropine],102,104,96.1 (inactive),90 (inactive)
COC12CC(COC(=O)c3cncc(Br)c3)CN(C)C1Cc1cn(C)c3cccc2c13 (centres undefined) [Nicergoline],104,102,92.9 (inactive),102 (inactive)
Cc1cccc(C)c1NC1=NCCCS1.Cl [Xylazine hydrochloride],100,118,99.9 (inactive),111 (inactive)
"C=CC1CN2CCC1CC2C(O)c1ccnc2ccccc12 (single isomer, unassigned; (+)) [(+)-Cinchonine]",101,106,98.9 (inactive),91.1 (inactive)
CC1Cc2cc3c(cc2C(c2ccc(N)cc2)=NN1)OCO3 (centres undefined),98.9,112,103 (inactive),98.2 (inactive)
CCCN(CCC)C1Cc2cc(OC)c(OC)cc2C1.O=C(O)C=CC(=O)O,103,107,97.7 (inactive),102 (inactive)
"CN1Cc2c(ccc3c2OCO3)C2C(O)Cc3cc4c(cc3C21)OCO4 (single isomer, unassigned; (+)) [(+)-Chelidonine]",58,7.56,193 (active),148 (active)
CCCCCCCCCCCCCCCCOCC(O)COP(=O)([O-])OCC[N+](C)(C)C (centres undefined),101,105,97.4 (inactive),104 (inactive)
Br.COc1c2c(cc3c1OCO3)CCN(C)C2 [Hydrocotarnine HBr],102,107,104 (inactive),92.6 (inactive)
CCC1(c2ccc(N)cc2)CCC(=O)NC1=O (racemic) [DL-Aminoglutethimide],109,102,93.1 (inactive),109 (inactive)
CCN1CC2(COC)CCC(OC)C34C5CC6(O)C(OC)CC(OC(C)=O)(C5C6C(=O)c5ccc(OC)cc5)C(C(OC)C23)C14 (centres undefined) [Bulleyaconotine A],99,103,103 (inactive),88.8 (inactive)
CC(C)C1C(=O)OC2CCN3CC=C(COC(=O)C(C)(O)C1(C)O)C23 (centres undefined) [Trichodesmine],99.6,103,93.2 (inactive),89.8 (inactive)
NCC1(CC(=O)O)CCCCC1 [Gabapentin],104 ± 4.7,108 ± 6.5,94.7 (inactive),93.5 (inactive)
CC1CCC2(NC1)OC1CC3C4CC=C5CC(O)CCC5(C)C4CCC3(C)C1C2C (centres undefined) [Solasodine],102,97.4,100 (inactive),89.2 (inactive)
CSC(=S)NCc1c[nH]c2ccccc12 [Brassinin],100,90.8,97.9 (inactive),99.7 (inactive)
CCCCCC=CCC=CCC=CCC=CCCCC(=O)NC(C)CO [(R)-Methandamide],107,98.1,100 (inactive),100 (inactive)
NCCCNCCSP(=O)(O)O [Amifostine],102.2 ± 1,104 ± 2.8,91.8 (inactive),98.1 (inactive)
COc1ccc2c(c1)C(=Cc1cnc[nH]1)C(=O)N2,72.4,49.2,98.1 (inactive),107 (inactive)
NCC(CC(=O)O)c1ccc(Cl)cc1 (racemic),99.3,112,94.3 (inactive),99.1 (inactive)
CC1CCC2C(C)C3C(CC4C5CCC6CC(O)CCC6(C)C5CCC43C)N2C1 (centres undefined) [Demissidine],97.9,92.2,102 (inactive),92.6 (inactive)
